Experimental data: PubChem BioAssay AID431 (Sanford-Burnham Center for Chemical Genomics, 2006)
Out of some 63,000 compounds screened, about 1,100 (1.7%) were called active. The sample holds actives, similar compounds and a random draw of the others, so the mix is not that of the screen. Entries with a potency or affinity are not part of this list. A number with no mark means an inactive call.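 The calls were made as follows: active = compounds whose percent cytotoxicity in the single-dose primary screen, scaled between solvent and toxic-drug controls, exceeds 50; inactive = the rest.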

Experiment: viability loss of HPDE-C7K cells – cell-based, fluorescence, HTS, primary screen (AID 431);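 also: 0% = DMSO solvent wells and 100% = doxorubicin-treated wells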
Settings: HPDE-C7K KRASV12 cells, Alamar Blue viability, 48 h; at 10 µM; hits give high values
With `O=C(O)C1C2CCC(C2)C1C(=O)NCCCn1ccnc1` (centres undefined) the cytotoxicity was -7.9%. With `CCOC(=O)c1c(C)noc1CP(=O)(c1ccccc1)c1ccccc1` the cytotoxicity was 2.6%. With `Cc1ccc(C)c(Cn2c(=O)n(CCCC(=O)NCc3ccco3)c(=O)c3ccccc32)c1` the cytotoxicity was 56.3% (active). Work on `Cc1cccc(-n2c(Cc3cc(=O)[nH]c(=O)[nH]3)nnc2SCC(=O)NCc2ccco2)c1` yielded a cytotoxicity of -4.5%. `Cc1ccc(C2CC(C(F)F)n3ncc(C(=O)Nc4cnn(Cc5ccccc5C)c4)c3N2)cc1` (centres undefined) gave a cytotoxicity of 21.9%. In the case of `COc1ccc(N(CC(=O)Nc2cc(Cl)ccc2OC)S(=O)(=O)c2c(C)noc2C)cc1`, the cytotoxicity is reported as 77.1% (active). `Cn1c(=O)c2c(SCC(=O)N3CCC(Cc4ccccc4)CC3)nc(C3CC3)nc2n(C)c1=O` showed a cytotoxicity of 4%. For `Cn1c(=O)c2c(SCc3ccccn3)nc(-c3ccccc3)nc2n(C)c1=O`, the cytotoxicity was 6.7%. Compound `COc1cc(OC)cc(C(=O)NCc2n[nH]c(=S)n2-c2ccccc2)c1` has a cytotoxicity of -3.1%. In the case of `CCOc1ccc(C2CC(=O)NC(SCC(=O)OC)=C2C#N)cc1` (centres undefined), the cytotoxicity is reported as -6.5%. Work on `O=C(Nc1nc2c(s1)CCc1ccccc1-2)c1cccs1` yielded a cytotoxicity of -14.1%. `Cc1ccc(NC(=O)CSc2nnc(COc3ccc(C#N)cc3)n2-c2ccccc2)cc1C` showed a cytotoxicity of -3.3%. `COc1cc(-c2ccccc2)nc(N)n1` gave a cytotoxicity of 7.6%. With `O=C(COCCOCC(=O)N(c1ccccn1)C1CCCCC1)N(c1ccccn1)C1CCCCC1` the cytotoxicity was -24%. In the case of `CC(C)Cn1c(N)c(C(=O)NCc2cccs2)c2nc3ccccc3nc21`, the cytotoxicity is reported as 92.2% (active). For `CC[C@]1(O)C[C@@H]2CN(CCc3c([nH]c4ccccc34)[C@@](C(=O)OC)(c3cc4c(cc3OC)N(C)[C@H]3[C@@](O)(C(=O)OC)[C@H](OC(C)=O)[C@]5(CC)C=CCN6CC[C@]43[C@@H]65)C2)C1`, the cytotoxicity was 74.9% (active). Compound `COc1ccc(-c2nc(CS(=O)CC(=O)NCc3ccco3)c(C)o2)cc1OC` (centres undefined) has a cytotoxicity of 1.1%. With `CC(=O)Oc1c(S(=O)(=O)c2ccc(C)cc2)c(C)nn1-c1ccccc1` the cytotoxicity was -4.8%. With `Cc1nc(Nc2ccccc2)[nH]c(=O)c1CCC(C)C` the cytotoxicity was -10.7%. Work on `CC1Oc2ccccc2N(Cc2ccccc2F)C1=O` (centres undefined) yielded a cytotoxicity of 3.3%. `COc1ccc(OC)c(Nc2nc(-c3sc(C)nc3C)cs2)c1` gave a cytotoxicity of 26.2%. For `O=C(Cn1ncc2c(=O)oc3ccccc3c21)NC1CC1`, the cytotoxicity was -0.5%. In the case of `CCc1nc(Nc2ccc(N3CCN(C(C)=O)CC3)cc2)c2oc3ccccc3c2n1`, the cytotoxicity is reported as 52.7% (active). In the case of `CCOc1ccc(-c2[nH]ncc2Oc2ccccc2OC)c(O)c1`, the cytotoxicity is reported as 61.4% (active). For `COc1ccc(-c2nnc3n2N=C(c2ccccc2)CS3)cc1OC`, the cytotoxicity was -3%. For `O=C(Cc1cccs1)Nc1ccc(C(=O)O)cc1`, the cytotoxicity was -2.8%. Compound `COc1ccc(NC(=O)C(c2ccccc2)N(C)C(=O)c2cnccn2)cc1` (centres undefined) has a cytotoxicity of -2.6%. `COc1cc2c(cc1OC)C(/C(C#N)=N\O)=NC(C)(C)C2` showed a cytotoxicity of 7%. In the case of `O=C(CN1CCN(c2ccccn2)CC1)N1c2ccccc2CCc2ccccc21`, the cytotoxicity is reported as -4.4%. For `Cc1ccc(S(=O)(=O)c2c(C)nn(C(C)(C)C)c2OC(=O)c2cccs2)cc1`, the cytotoxicity was 5%. `Cc1nn2c(-c3ccc(Cl)cc3Cl)nnc2s1` gave a cytotoxicity of -0.2%. `Cc1cccc(C)c1-n1nnnc1S(=O)(=O)Cc1ccccc1Cl` gave a cytotoxicity of -1.5%. In the case of `CCOC(=O)N1CCC(NC(=O)Cn2cccc2C(=O)c2ccccc2)CC1`, the cytotoxicity is reported as -6.2%. With `Cc1ccc(S(=O)(=O)Cn2nnnc2CN2CCCC3(CCCCC3)C2)cc1` the cytotoxicity was 4.3%. With `COc1ccc(Br)cc1-c1nc(C)c(C(C)=O)n1O` the cytotoxicity was 9.6%. Compound `Cc1ccc(C(CC(=O)N2CCCC2)c2ccccc2)c(O)c1C` (centres undefined) has a cytotoxicity of -9.2%. For `Cc1nc2cc(CO)ccc2s1`, the cytotoxicity was 1.8%. With `COc1ccc(Oc2cn[nH]c2-c2ccc(O)cc2O)cc1` the cytotoxicity was 24.9%. Compound `c1ccc2c(c1)oc1c(Nc3ccc4c(c3)OCO4)ncnc12` has a cytotoxicity of -23.6%. For `Cc1cccc2cc(C#N)c(SCC(=O)N3CCC(C)CC3)nc12`, the cytotoxicity was 2.7%. With `Fc1ccc(Br)cc1C1C=C(c2ccc(Br)s2)Nc2ncnn21` (centres undefined) the cytotoxicity was 56.5% (active). `O=C(COc1ccc(F)c(Cl)c1)c1ccc[nH]1` showed a cytotoxicity of -3.1%. With `COc1ccc(-c2onc3ccc(Cl)cc23)cc1OC` the cytotoxicity was 4.4%. `N#C/C(=C(\O)c1ccco1)c1ccccn1` showed a cytotoxicity of -1.4%. `COc1cccc(NS(=O)(=O)c2ccc3[nH]cc(C(=O)NCCN4CCOCC4)c(=O)c3c2)c1` showed a cytotoxicity of -12.6%. `O=C(O)c1ccc(NS(=O)(=O)c2ccc3c(c2)OCCO3)cc1` gave a cytotoxicity of 1.7%. With `COc1ccc(/C=N/n2c(N)nc3ccccc32)cc1OC` the cytotoxicity was -9.4%. `Cc1c(N(C)C(=O)c2ccco2)c(=O)n(-c2ccccc2)n1C` gave a cytotoxicity of 8.3%. `COc1ccc(CCN(Cc2cc3cc4c(cc3[nH]c2=O)OCO4)C(C)=O)cc1OC` gave a cytotoxicity of -1.5%.
